# Data from the supplement of paper PMC6555819.
# Key:
# Test in all cases: PBM binding z-score (relative to random genomic background probes); higher = stronger binding; sequences stand for … in GC…GCGATTGACAGCGTAGAATGAAGG
# [1] = system: FXR:RXRa (NR concentration 270 nM, RXRa partner concentration 90 nM)
# Procedure, shortened: (§1)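 Binding buffer was PBS pH 7.4 with 2% milk, 0.02% Triton X-100, 1 mM DTT, 0.2 mg/mL BSA and 0.4 mg/ml salmon testes DNA. In it, ligand-free nuclear receptor dimers were incubated 1 h on custom Agilent 4×180K protein-binding microarrays carrying double-stranded probes. Antibodies against each partner (one per run) detected binding, and z-scores were calculated against random background probes after regression normalization of scanned fluorescence.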
# [2] = system: LXRa:RXRa (NR concentration 270 nM, RXRa partner concentration 90 nM)
# Procedure, shortened: as §1
# [3] = system: LXRa homodimer (NR concentration 270 nM)
# Procedure, shortened: as §1
# [4] = system: LXRb:RXRa (NR concentration 270 nM, RXRa partner concentration 90 nM)
# Procedure, shortened: as §1
# [5] = system: LXRb homodimer (NR concentration 270 nM)
# Procedure, shortened: as §1
# [6] = system: PPARa:RXRa (NR concentration 270 nM, RXRa partner concentration 90 nM)
# Procedure, shortened: as §1
# [7] = system: PPARg:RXRa (NR concentration 180 nM, RXRa partner concentration 90 nM)
# Procedure, shortened: as §1
# [8] = system: PPARg:RXRa 270nM:90nM, anti-RXR (NR concentration 270 nM, RXRa partner concentration 90 nM)
# Procedure, shortened: as §1
# [9] = system: PPARg:RXRa 30nM:10nM, anti-RXR (NR concentration 30 nM, RXRa partner concentration 10 nM)
# Procedure, shortened: as §1
# [10] = system: PPARg:RXRa 90nM:30nM, anti-RXR (NR concentration 90 nM, RXRa partner concentration 30 nM)
# Procedure, shortened: as §1
# [11] = system: PPARg:RXRa DBDmut IVT, anti-RXR (DBD mutation: RXRa K156A/R161A, NR concentration 270 nM, RXRa partner concentration 90 nM)
# Procedure, shortened: as §1
# [12] = system: PPARg:RXRa IVT, anti-PPARg (NR concentration 270 nM, RXRa partner concentration 90 nM)
# Procedure, shortened: as §1
# [13] = system: PPARg DBDmut:RXRa IVT, anti-PPARg (DBD mutation: PPARg1 K132A/R137A, NR concentration 270 nM, RXRa partner concentration 90 nM)
# Procedure, shortened: as §1
# [14] = system: PPARg DBDmut IVT, anti-PPARg (DBD mutation: PPARg1 K132A/R137A, NR concentration 270 nM)
# Procedure, shortened: as §1
# [15] = system: PPARg homodimer (NR concentration 180 nM)
# Procedure, shortened: as §1
# [16] = system: PXR:RXRa (NR concentration 270 nM, RXRa partner concentration 90 nM)
# Procedure, shortened: as §1
# [17] = system: PXR homodimer (NR concentration 270 nM)
# Procedure, shortened: as §1
# [18] = system: RARa:RXR (NR concentration 270 nM, RXRa partner concentration 90 nM)
# Procedure, shortened: as §1
# [19] = system: RARa homodimer (NR concentration 270 nM)
# Procedure, shortened: as §1
# [20] = system: RARb:RXRa (NR concentration 270 nM, RXRa partner concentration 90 nM)
# Procedure, shortened: as §1
Sequence,PBM binding z-score [1],PBM binding z-score [2],PBM binding z-score [3],PBM binding z-score [4],PBM binding z-score [5],PBM binding z-score [6],PBM binding z-score [7],PBM binding z-score [8],PBM binding z-score [9],PBM binding z-score [10],PBM binding z-score [11],PBM binding z-score [12],PBM binding z-score [13],PBM binding z-score [14],PBM binding z-score [15],PBM binding z-score [16],PBM binding z-score [17],PBM binding z-score [18],PBM binding z-score [19],PBM binding z-score [20]
TCTTGTTGATCAAGCAGGTTAAGAAAGCCTGAGT,0.36,0.33,-0.00348,0.357,-0.269,0.497,-0.685,1.11,2.49,1.96,1.34,0.182,-0.406,0.392,0.2,0.29,0.159,0.176,-0.0111,0.317
ATGGAAAGGTCGACGAGGTGAGTATACACCGTTT,4.39,3.03,-0.133,2.47,0.238,4.12,2.69,2.93,1.17,1.95,0.338,1.89,0.736,1.01,1.38,2.96,0.609,3.54,0.422,3.73
CCTAGTTGGTAAAGGTCACACACGCTATAGGTAC,6.25,5.71,4.56,5.64,2.13,5.93,5.47,6.3,4,5.63,1.96,4.31,1.8,2.57,5.56,5.79,2.18,6.31,3.99,5.22
ATACCAATGTGATCGTGAGGTCGTTGATACTAAC,1.13,0.684,0.704,0.894,-0.063,0.905,0.346,0.198,0.123,0.295,-0.174,0.568,0.648,1.38,0.242,2.06,1.23,1.39,-0.115,0.569
TTACCAAGGTGAAGTTCGTTGATCCCTCTGTAGA,1.07,1.09,-0.342,0.617,-0.644,1.98,1.16,2.35,0.877,2.05,2.04,2.68,0.229,0.131,0.308,1.23,0.329,0.86,-0.298,1.75
CGATCTAGGTCATCCAGGACAGTGAATACATTGA,4.46,2.5,0.582,2.09,0.272,4.82,7.36,6.3,3.7,5.8,7.91,8.21,6.15,1.47,2.27,2.13,1.59,2.41,0.582,3.89
TCTTGTAGATCAATAGAGGTTAAGAGAGTGCGCT,1.02,3.23,0.39,1.56,-0.263,1.97,0.0918,1.53,2.37,2.22,1.67,1.07,0.505,0.44,0.687,3.92,0.241,1.73,0.69,0.738
TCTTGTAGATCAATAGAGGTTATGAAAGTGCGCT,0.99,3.56,0.696,1.68,0.325,1.9,0.356,2.08,2.99,2.41,1.9,1.34,0.208,0.487,0.327,2.9,0.0755,2.04,0.403,1.02
ATATGTAGGTTAGCTGGGGTCACTCAGACTAGGC,4.47,5.35,1.4,4.08,1.05,5.03,5.15,5.18,2.81,4.46,6.74,6.02,1.28,0.639,2.37,5.85,2.05,5.16,0.798,3.22
ACTTACGGGTCAACGAGGTTATAGCACGCGTATA,6.51,5.39,0.989,4.36,0.794,5.52,5.71,5.48,2.87,4.14,3.5,4.09,1.65,1.55,2.55,5.1,3.34,5.39,1.16,4.13
TCTTGTAGATCAACACGAGGTTAAGAAAGATCGA,0.233,1.58,0.248,1.01,-0.293,1.55,0.0854,1.33,2.58,1.94,1.48,1.07,0.862,1,0.489,1.05,0.0696,1.27,0.374,0.536
TCATATAGGTAAACAGGAGAAAGTCCGTAAGTTA,0.871,0.628,-0.02,0.291,-0.116,0.987,1.23,2.26,3.93,3.07,4.08,2.77,0.715,0.615,0.67,0.188,0.377,0.0372,0.767,0.292
GCGACTGGGGCATCGGCAGGTTACCATAACTTAA,0.0165,-0.138,-0.214,0.589,-0.797,1.06,0.979,1.1,-0.324,0.563,3.7,3.26,-0.659,-0.662,0.364,0.0639,-0.275,0.387,-0.205,0.954
GCAGACAGGAGAAACGCAGGTAACTCAGGGTGGC,-0.504,-0.393,-0.471,-0.777,-1.34,-0.523,0.376,-0.659,-0.781,-0.611,-0.542,-0.859,-0.9,-0.99,-0.201,-0.694,-0.412,-0.368,-1.26,-0.624
ACTATTAGTTGAGACCAGGGCAACCGATAGGTTG,0.433,-0.242,-0.0882,-0.177,0.0937,0.067,0.508,0.263,0.00186,-0.189,0.0901,0.557,0.284,0.911,-0.00507,0.204,0.236,0.191,0.419,0.628
ATCTCTAGGTAAGACTCAGTTCAGTGATGAACGC,0.343,0.402,0.634,0.249,0.676,0.268,0.294,0.427,0.243,0.302,1.78,1.28,1.15,1.33,1.36,0.974,1.63,0.24,0.763,0.357
CCTTCCGGGTCACGAGGTTATAGCACGACGAGCG,5.95,4.51,0.67,3.92,0.139,5.88,7.46,6.88,3.82,6,5.56,6.43,0.639,-0.0446,2.53,4.81,0.436,5.82,0.661,4.55
CAAACTAGGTCACAGAGGTCAAAGTGCGTGCGTA,7.35,6.76,7.05,6.54,2.29,6.71,10.1,8.21,6.64,8.45,8.28,9.04,1.58,0.779,3.18,6.72,9.97,7.47,2.13,5.4
TCAGACAGGCGAAGGTAACTCAGGTACGCAGTCG,0.672,1.16,-0.549,0.255,-0.893,0.184,0.517,1.53,3.02,2.41,1.62,-0.431,-0.529,-0.776,-0.126,0.167,-0.281,0.0245,-0.553,0.0079
CCGACTGGGGCAAGGTTACTATAACGCACAGCCA,0.258,1.52,-0.118,0.79,-0.963,1.59,3.02,2.98,1.03,2.21,2.98,3.39,0.184,-0.443,0.157,0.274,-0.27,0.867,-0.248,1.38
CTCGAAAGGTCGTGCTCAGGTGAGAATACCAAAC,5.2,3.74,0.081,3.51,0.321,4.86,2.81,3.77,1.19,2.44,0.69,1.89,0.151,0.41,2.63,3.35,0.0262,4.6,0.317,3.93
CAAGCTAGGTCACAGAGGTCAAAGTCCGTGCGTA,7.59,6.83,7.42,6.28,1.9,5.99,6.86,6.52,3.68,5.83,5.16,5.87,0.564,0.34,6.23,6.96,12.1,8.03,2.55,5.47
TCATATAGGTAATACAGGTGACAGTCGGCATCTA,1.08,1.27,0.299,0.966,0.0585,1.77,1.81,2.52,3.86,3.05,4.18,3.85,1.35,1.53,1.04,0.765,0.723,1,1.35,0.683
CTACCAAGGTGATCAAGGTCGTTGATTACTATTC,0.873,0.837,0.0949,1.29,-0.12,1.65,0.258,0.508,-0.15,0.529,1.11,1.31,0.364,-0.201,0.492,2.22,1.77,1.33,0.0994,1.32
CGGCCAAGGTCAGAGAGGTCAGTGAATGCCGAGT,6.02,5.04,2.26,4.41,-0.527,4.79,3.72,4.34,0.655,2.75,3.09,3.49,-0.798,-1.36,3.78,5.99,12,5.43,1.18,5.21
ATAGAAAGGTCGACGAGGTGAGTATACACCGTTT,4.55,2.95,0.22,2.52,0.294,4.18,2.91,2.81,1.55,2.17,0.284,1.82,1.11,0.417,1.76,2.87,0.566,3.6,0.784,3.72
CAAACTCGGTCACGAAAGGTCAAAGTCGAATGAC,6.39,7.32,7.74,6.5,2.6,5.95,6.08,5.84,2.68,5.51,5.23,5.86,1.31,0.821,7.09,6.39,2.67,6.96,4.39,5.02
TCTGCTAGGTCAGATGGTCAGCTAACGAGCTGCC,1.36,0.977,-0.468,0.356,-0.258,1.86,1.57,2.53,1.8,2.34,2.66,2.86,0.906,-0.32,0.276,0.315,-0.95,1.22,-1.27,3.32
CCAGCCAGGTGAGAAGGTAACTCAGCCTCGATTA,-0.27,-0.406,-0.377,-0.292,-0.967,0.458,0.262,1.03,-0.318,0.318,0.886,0.642,-1.31,-0.676,-0.199,-0.486,-0.622,-0.386,-0.592,0.364
